Measured values: PubChem BioAssay (NCI)
About 79,000 compounds went through this panel and 15% of them were active in at least one assay; those are over-represented in the sample as a whole. Calls of active or inactive are those of the source. Rule as the data show it: active = growth inhibition above about 70%; inactive = the rest.

Experiments:
[1] = NCI Yeast Anticancer Drug Screen. Data for the rad52 strain (AID 147);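 also: 0% = growth of vehicle-treated control cultures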; details: S. cerevisiae rad52 mutant growth inhibition, active compounds read high
Outline: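 DNA repair-defective yeast; compound exposure; growth scored against vehicle controls.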

[2] = NCI Yeast Anticancer Drug Screen. Data for the wt1 strain (AID 149);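 also: 0% = growth of vehicle-treated wt1 cultures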; details: S. cerevisiae wt1 strain (SPY 50644) growth inhibition, active compounds read high
Outline: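 Readout: yeast growth inhibition, normalised to vehicle controls, in the wt1 strain exposed to test compounds.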

[3] = NCI Yeast Anticancer Drug Screen. Data for the rad50EPP+ strain (AID 151);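 also: 0% = growth of vehicle-treated control cultures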; details: S. cerevisiae rad50 mutant strain, active compounds read high
Outline: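 rad50EPP+ yeast treated with test compounds. Readout: growth vs vehicle control.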

[4] = NCI Yeast Anticancer Drug Screen. Data for the mgt1 strain (AID 153); details: S. cerevisiae mgt1 mutant growth inhibition, active compounds read high
Outline: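 Growth inhibition relative to vehicle controls was scored for the mgt1 yeast strain after compound exposure.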

[5] = NCI Yeast Anticancer Drug Screen. Data for the rad50 strain (AID 155);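 also: 0% = growth of vehicle-only cultures of the same strain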; details: S. cerevisiae rad50 strain growth inhibition, active compounds read high
Outline: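 Compounds were tested on a yeast strain with an engineered DNA damage repair alteration; the reported value is growth inhibition normalised to vehicle treatment.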

[6] = NCI Yeast Anticancer Drug Screen. Data for the mec2-1 strain (AID 157); details: S. cerevisiae mec2-1 strain, active compounds read high
Outline: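 Growth inhibition is read against vehicle-treated controls after compound exposure of the mec2-1 yeast strain, which is defective in DNA damage repair or cell cycle control.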

[7] = NCI Yeast Anticancer Drug Screen. Data for the rad14 strain (AID 159);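 also: 0% = growth of vehicle-treated control cultures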; details: S. cerevisiae rad14 strain growth inhibition, active compounds read high
Outline: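 Compound-treated yeast with a defined DNA-repair lesion; growth inhibition normalised to vehicle-treated cultures.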

[8] = NCI Yeast Anticancer Drug Screen. Data for the sgs1 mgt1 strain (AID 161);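 also: 0% = growth of cultures given vehicle only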; details: S. cerevisiae sgs1 mgt1 strain, active compounds read high
Outline: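 This yeast growth screen uses a strain with defined DNA-repair lesions; compound-treated growth is compared with vehicle-treated growth.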

[9] = NCI Yeast Anticancer Drug Screen. Data for the CLN2oe strain (AID 163);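 also: 0% = growth of vehicle-only control cultures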; details: S. cerevisiae CLN2oe strain, active compounds read high
Outline: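 Compound-treated yeast; growth vs vehicle ctrl = % inhibition. Genetically altered strain (cell-cycle control).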

[10] = NCI Yeast Anticancer Drug Screen. Data for the cln2 rad14 strain (AID 165);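 also: 0% = growth equal to vehicle treated cultures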; details: S. cerevisiae cln2 rad14 strain, active compounds read high
Outline: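 Growth inhibition, relative to vehicle-treated controls, is the read-out. The test organism is a yeast strain with defined genetic alterations, cln2 rad14.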

[11] = NCI Yeast Anticancer Drug Screen. Data for the bub3 strain (AID 167); details: S. cerevisiae bub3 mutant strain, active compounds read high
Outline: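 Growth of a checkpoint-deficient yeast mutant is measured after compound exposure. Values represent inhibition relative to vehicle.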

[12] = NCI Yeast Anticancer Drug Screen. Data for the wt2 strain (AID 169);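 also: 0% = growth of vehicle-treated yeast cultures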; details: S. cerevisiae wt2 strain growth inhibition, active compounds read high
Outline: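 Compound exposure of yeast; growth compared with vehicle controls; inhibition reported.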

[13] = NCI Yeast Anticancer Drug Screen. Data for the mlh1 strain (AID 171);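 also: 0% = growth of vehicle-treated control cultures of the same strain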; details: S. cerevisiae mlh1 strain growth inhibition, active compounds read high
Outline: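 Compounds are applied to a genetically altered yeast strain, and its growth is compared with that of vehicle-treated cultures to give percent inhibition.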

[14] = NCI Yeast Anticancer Drug Screen. Data for the sgs1 strain (AID 173);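 also: 0% = growth of vehicle-only control cultures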; details: S. cerevisiae sgs1 mutant, active compounds read high
Outline: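 Compounds applied to genetically altered yeast; growth compared with vehicle-treated cultures to give % inhibition.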

[15] = NCI Yeast Anticancer Drug Screen. Data for the mlh1 rad18 strain (AID 175); details: S. cerevisiae mlh1 rad18 strain growth inhibition, active compounds read high
Outline: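 Cells of a genetically altered yeast strain, deficient in DNA damage repair, were treated with compound. Their growth was then compared with that of vehicle-treated cultures to give inhibition.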

[16] = NCI Yeast Anticancer Drug Screen. Data for the rad18 strain (AID 177); details: S. cerevisiae rad18 mutant growth inhibition, active compounds read high
Outline: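 Compounds are applied to a repair-deficient yeast strain, and growth is compared with that of vehicle-treated cultures to give percent inhibition.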

[17] = at 5.0 µM (retest, dose inferred, filed as 0.5)
[18] = at 50.0 µM (retest, dose inferred, filed as 5.0)

Measured: growth inhibition

NNC(=O)CCc1ccc2ccc3ccccc3c2c1
active: [15]; at 50.0 µM 71.3%
inactive: [1]; at 1.2 µM -1% | [1]; at 3.7 µM -3% | [1]; at 11.0 µM 1% | [1]; at 33.0 µM 13% | [1]; at 100.0 µM 52% | [2]; at 1.2 µM 1% | [2]; at 3.7 µM 3% | [2]; at 11.0 µM 3% | [2]; at 33.0 µM 3% | [2]; at 100.0 µM 18% | [3]; at 1.2 µM 2% | [3]; at 3.7 µM 4% | [3]; at 11.0 µM 15% | [3]; at 33.0 µM 34% | [3]; at 100.0 µM 58% | [4]; at 1.2 µM -2% | [4]; at 3.7 µM -3% | [4]; at 11.0 µM -5% | [4]; at 33.0 µM -4% | [4]; at 100.0 µM 23% | [5]; at 1.2 µM 0% | [5]; at 3.7 µM -4% | [5]; [17] -13% | [5]; at 11.0 µM 9% | [5]; at 33.0 µM 7% | [5]; [18] 7% | [5]; at 50.0 µM 28.1% | [5]; at 100.0 µM 58% | [6]; at 1.2 µM -1% | [6]; at 3.7 µM -1% | [6]; [17] -1% | [6]; at 11.0 µM 0% | [6]; at 33.0 µM 2% | [6]; [18] 2% | [6]; at 50.0 µM -10.2% | [6]; at 100.0 µM 50% | [7]; at 1.2 µM -4% | [7]; at 3.7 µM -2% | [7]; at 11.0 µM -3% | [7]; at 33.0 µM -4% | [7]; at 100.0 µM 40% | [8]; [17] -6% | [8]; [18] -14% | [8]; at 50.0 µM 20.1% | [9]; at 1.2 µM -10% | [9]; at 3.7 µM -15% | [9]; at 11.0 µM -17% | [9]; at 33.0 µM -3% | [9]; at 100.0 µM 60% | [10]; [17] -28% | [10]; [18] -15% | [10]; at 50.0 µM 24.6% | [11]; at 1.2 µM -8% | [11]; at 3.7 µM -4% | [11]; [17] -11% | [11]; at 11.0 µM -33% | [11]; at 33.0 µM 19% | [11]; [18] 54% | [11]; at 50.0 µM 37.2% | [11]; at 100.0 µM 58% | [12]; at 1.2 µM -1% | [12]; at 3.7 µM -1% | [12]; at 11.0 µM 2% | [12]; at 33.0 µM 6% | [12]; at 100.0 µM 32% | [13]; at 1.2 µM 6% | [13]; at 3.7 µM 3% | [13]; at 11.0 µM 5% | [13]; at 33.0 µM 9% | [13]; at 100.0 µM 48% | [14]; at 1.2 µM 6% | [14]; at 3.7 µM 8% | [14]; at 11.0 µM 17% | [14]; at 33.0 µM 22% | [14]; at 100.0 µM 52% | [15]; [17] -10% | [15]; [18] 22% | [16]; at 1.2 µM 17% | [16]; at 3.7 µM 15% | [16]; at 11.0 µM -8% | [16]; at 33.0 µM 38% | [16]; at 100.0 µM 66%

O=C(COC(=O)c1cc(O)c(O)c(O)c1)c1ccc(-c2ccccc2)cc1
active: [1]; at 100.0 µM 96% | [2]; at 100.0 µM 97% | [3]; at 33.0 µM 91% | [3]; at 100.0 µM 96% | [5]; [18] 94% | [5]; at 100.0 µM 95% | [6]; [18] 95% | [6]; at 100.0 µM 97% | [7]; at 100.0 µM 95% | [8]; [18] 98% | [9]; at 100.0 µM 83% | [11]; [18] 97% | [11]; at 100.0 µM 97% | [12]; at 100.0 µM 95% | [13]; at 100.0 µM 95% | [14]; at 100.0 µM 97% | [15]; [18] 97% | [16]; at 100.0 µM 95%
inactive: [1]; at 1.2 µM -2% | [1]; at 3.7 µM 2% | [1]; at 11.0 µM 8% | [1]; at 33.0 µM 38% | [2]; at 1.2 µM -3% | [2]; at 3.7 µM -3% | [2]; at 11.0 µM -2% | [2]; at 33.0 µM 10% | [3]; at 1.2 µM 6% | [3]; at 3.7 µM 21% | [3]; at 11.0 µM 47% | [4]; at 1.2 µM -1% | [4]; at 3.7 µM -1% | [4]; at 11.0 µM 0% | [4]; at 33.0 µM 46% | [4]; at 100.0 µM 39% | [5]; at 1.2 µM -1% | [5]; at 3.7 µM 1% | [5]; [17] -16% | [5]; at 11.0 µM 11% | [5]; at 33.0 µM 42% | [5]; at 50.0 µM 45.9% | [6]; at 1.2 µM -3% | [6]; at 3.7 µM -3% | [6]; [17] 6% | [6]; at 11.0 µM 3% | [6]; at 33.0 µM 34% | [6]; at 50.0 µM 30.4% | [7]; at 1.2 µM 1% | [7]; at 3.7 µM 1% | [7]; at 11.0 µM 9% | [7]; at 33.0 µM 44% | [8]; [17] 7% | [8]; at 50.0 µM 60.9% | [9]; at 1.2 µM -6% | [9]; at 3.7 µM -9% | [9]; at 11.0 µM -11% | [9]; at 33.0 µM -1% | [10]; [17] -84% | [10]; [18] -12% | [10]; at 50.0 µM 0.6% | [11]; at 1.2 µM -4% | [11]; at 3.7 µM -3% | [11]; [17] 3% | [11]; at 11.0 µM -3% | [11]; at 33.0 µM 21% | [11]; at 50.0 µM 59.2% | [12]; at 1.2 µM -3% | [12]; at 3.7 µM -5% | [12]; at 11.0 µM -4% | [12]; at 33.0 µM 66% | [13]; at 1.2 µM -3% | [13]; at 3.7 µM 0% | [13]; at 11.0 µM 4% | [13]; at 33.0 µM 57% | [14]; at 1.2 µM -1% | [14]; at 3.7 µM 1% | [14]; at 11.0 µM 11% | [14]; at 33.0 µM 63% | [15]; [17] 19% | [15]; at 50.0 µM 40.2% | [16]; at 1.2 µM -1% | [16]; at 3.7 µM 2% | [16]; at 11.0 µM 12% | [16]; at 33.0 µM 58%
